From PubChem BioAssay (Tox21)
Where “and” joins values, the source holds several entries; their conditions need not be identical. Identical values can stand only once. Inconclusive results are not listed. Where a structure was tested more than once in an assay, its records may differ in their call. Calls of active or inactive are those of the source. Unless noted, calls come from the whole dose curve.

Legend:
[1] = Nuclear factor erythroid 2-related factor 2/antioxidant responsive element (Nrf2/ARE) small molecule agonists: qHTS cell viability counter screen in human keratinocytes (AID 1919968; active = well fitted curve in the direction sought with a large enough effect in the repeat runs; an effect the other way counts as inactive or inconclusive; note: nearly all actives have a fitted effect of over 55% in size; note: potency is the fitted concentration of half-maximal effect)
How it was run: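 CellTiter-Fluor fluorescence, read 1 h after reagent, gave viability in the same wells as the ARE-luciferase assay. KeratinoSens cells (1,500/well) had 23 h compound exposure at 37 C/5% CO2 following 5 h plating.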

[2] = Nuclear factor erythroid 2-related factor 2/antioxidant responsive element (Nrf2/ARE) small molecule agonists: luciferase reporter gene qHTS assay in human keratinocytes (AID 1919969); note: nearly all actives have a fitted effect of over 35% in size; note: potency is the fitted concentration of half-maximal effect
[3] = molecular target: Gonadotropin-releasing hormone receptor (Homo sapiens) (UniProt P30968); assay: Human gonadotropin-releasing hormone receptor (GnRHR) small molecule agonists, calcium flux assay in GnRHR-HEK293 cells (AID 1920063); note: nearly all actives have a fitted effect of over 35% in size
Chain of Gonadotropin-releasing hormone receptor (Homo sapiens) (P30968 whole entry, looked up): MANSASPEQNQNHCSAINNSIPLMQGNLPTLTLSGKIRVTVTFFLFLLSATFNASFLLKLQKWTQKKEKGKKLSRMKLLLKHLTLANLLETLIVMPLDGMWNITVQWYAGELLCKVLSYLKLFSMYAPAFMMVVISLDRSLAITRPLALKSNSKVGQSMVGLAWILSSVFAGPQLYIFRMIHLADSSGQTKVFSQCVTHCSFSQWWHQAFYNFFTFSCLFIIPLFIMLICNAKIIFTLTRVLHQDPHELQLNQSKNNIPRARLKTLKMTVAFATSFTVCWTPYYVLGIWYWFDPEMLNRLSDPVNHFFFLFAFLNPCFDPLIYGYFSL
How it was run: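 Agonist mode: compounds at 15 concentrations, in triplicate, went onto calcium dye-loaded GnRHR-HEK293 cells. Intracellular calcium was then followed as 480/540 nm fluorescence at 1 s intervals over 3 min.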

[4] = molecular target: KiSS-1 receptor (Homo sapiens) (UniProt Q969F8); assay: Human kisspeptin (KISS1R) small molecule agonists, calcium flux assay in KISS1R-HEK293 cells (AID 1920064; active = well fitted curve in the direction sought with a large enough effect in the repeat runs; an effect the other way counts as inactive or inconclusive)
Chain of KiSS-1 receptor (Homo sapiens) (Q969F8 whole entry, looked up): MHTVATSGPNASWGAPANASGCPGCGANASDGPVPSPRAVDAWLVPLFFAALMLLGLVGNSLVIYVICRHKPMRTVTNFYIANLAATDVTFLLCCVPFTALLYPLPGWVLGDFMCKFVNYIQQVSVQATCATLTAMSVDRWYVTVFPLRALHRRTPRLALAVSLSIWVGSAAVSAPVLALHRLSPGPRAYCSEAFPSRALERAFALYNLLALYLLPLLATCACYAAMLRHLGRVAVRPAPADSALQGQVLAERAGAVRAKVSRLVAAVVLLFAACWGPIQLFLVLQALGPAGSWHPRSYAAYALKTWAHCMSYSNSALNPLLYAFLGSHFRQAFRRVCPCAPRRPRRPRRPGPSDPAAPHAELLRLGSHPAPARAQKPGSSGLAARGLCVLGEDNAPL
How it was run: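 Agonist mode: intracellular calcium rise tracked at 1 s intervals over 3 min (480/540 nm) immediately after compound addition to dye-loaded KISS1R-HEK293 stable cells. Each compound tested at 15 concentrations in triplicate.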

[5] = G protein-coupled receptor (GPCR) small molecule agonists, calcium flux assay: HEK293 wild type cell line counter screen (AID 1920065)
How it was run: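 Calcium flux counter screen: compound added in agonist mode at 15 concentrations in triplicate to dye-loaded parental HEK293 cells. Fluorescence (480/540) read kinetically for 3 min; ATP served as positive control.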

[6] = p53 small molecule agonists, cell-based qHTS assay with human liver microsomes (AID 1963577);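 note: p53 response element beta-lactamase reporter cells with liver microsomes plus NADPH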
How it was run: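 In this qHTS, p53 response-element beta-lactamase cells receive test compound together with a microsome/NADPH activating system (0.5 mg/mL final each) and are incubated 16 h at 37 C before LiveBLAzer fluorescence detection.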

[7] = p53 small molecule agonists, cell-based qHTS assay with rat liver microsomes (AID 1963578)
How it was run: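 Agonist mode in p53RE-bla reporter cells, with compounds co-incubated 16 h at 37 C alongside 0.5 mg/mL rat liver microsomes and 0.5 mg/mL NADPH (final), followed by a 2 h LiveBLAzer detection step.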

[8] = p53 small molecule agonists, cell-based qHTS assay with human liver microsomes: qHTS cell viability counter screen (AID 1963579); note: nearly all actives have a fitted effect of over 45% in size
How it was run: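 Metabolically activated exposure: compounds, human liver microsomes and NADPH (0.5 mg/mL final apiece) were added to p53RE-bla cells seeded 5 h earlier, left 16 h at 37 C, and then assessed for viability by CellTiter-Glo luminescence.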

[9] = p53 small molecule agonists, cell-based qHTS assay: qHTS cell viability counter screen (AID 1963581); note: nearly all actives have a fitted effect of over 45% in size
How it was run: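 Counter screen read by CellTiter-Glo luminescence (ATP content, 30 min at room temperature), run in the same wells as the beta-lactamase reporter read. HCT-116 p53RE-bla cells saw compounds for 16 h at 37 C.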

[10] = molecular target: 5-hydroxytryptamine receptor 2A (Homo sapiens) (UniProt P28223); assay: 5-hydroxytryptamine receptor 2A (HTR2A) small molecule antagonists, cell-based qHTS assay (AID 1963586); note: nearly all actives have a fitted effect of over 45% in size
Chain of 5-hydroxytryptamine receptor 2A (Homo sapiens) (P28223 whole entry, looked up): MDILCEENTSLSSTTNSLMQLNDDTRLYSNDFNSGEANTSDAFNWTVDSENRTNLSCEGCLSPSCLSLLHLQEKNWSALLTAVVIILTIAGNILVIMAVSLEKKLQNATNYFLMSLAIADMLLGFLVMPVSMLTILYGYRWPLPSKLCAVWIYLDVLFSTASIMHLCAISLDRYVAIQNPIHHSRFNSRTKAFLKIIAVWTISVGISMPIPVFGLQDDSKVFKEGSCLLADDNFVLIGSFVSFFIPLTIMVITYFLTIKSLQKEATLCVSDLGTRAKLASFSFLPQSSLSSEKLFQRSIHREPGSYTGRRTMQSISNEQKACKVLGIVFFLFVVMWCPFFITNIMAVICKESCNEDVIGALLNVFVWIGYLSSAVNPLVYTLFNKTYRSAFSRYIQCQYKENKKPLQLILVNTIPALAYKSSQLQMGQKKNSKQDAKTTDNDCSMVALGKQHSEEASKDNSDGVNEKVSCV
How it was run: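 CHO cells stably expressing human HTR2A were plated for 18 h at 37 C, then loaded with calcium dye for 1 h. Compounds were preincubated 5 min at room temperature before DOI (4 nM solution) was added. Kinetic fluorescence was read for 3 min.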

[11] = molecular target: Muscarinic acetylcholine receptor M1 (Homo sapiens) (UniProt P11229); assay: Cholinergic receptor muscarinic 1 (CHRM1) small molecule antagonists, cell-based qHTS assay (AID 1963588); note: nearly all actives have a fitted effect of over 40% in size
Chain of Muscarinic acetylcholine receptor M1 (Homo sapiens) (P11229 whole entry, looked up): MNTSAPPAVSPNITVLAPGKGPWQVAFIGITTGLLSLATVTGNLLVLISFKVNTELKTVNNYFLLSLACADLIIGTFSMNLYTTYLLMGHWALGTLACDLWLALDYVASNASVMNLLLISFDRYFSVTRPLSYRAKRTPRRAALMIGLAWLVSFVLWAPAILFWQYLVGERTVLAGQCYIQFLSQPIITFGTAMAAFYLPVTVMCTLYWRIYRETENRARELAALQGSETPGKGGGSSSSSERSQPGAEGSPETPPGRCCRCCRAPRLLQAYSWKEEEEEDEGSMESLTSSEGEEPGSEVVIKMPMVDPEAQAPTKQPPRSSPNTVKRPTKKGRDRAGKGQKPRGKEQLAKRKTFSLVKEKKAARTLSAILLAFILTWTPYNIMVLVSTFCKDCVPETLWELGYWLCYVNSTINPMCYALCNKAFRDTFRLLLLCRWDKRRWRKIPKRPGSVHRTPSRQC
How it was run: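 Compounds were tested at 15 concentrations in three independent runs. Dye-loaded CHRM1-CHO cells were exposed 5 min at room temperature before stimulation by acetylcholine added at 50nM. Intracellular calcium was read kinetically on FDSS for 3 min.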

[12] = molecular target: Muscarinic acetylcholine receptor M1 (Homo sapiens) (UniProt P11229); assay: Cholinergic receptor muscarinic 1 (CHRM1) small molecule agonists, cell-based qHTS assay (AID 1963589); note: nearly all actives have a fitted effect of over 35% in size
How it was run: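 Agonist-mode calcium-flux screen: compounds at 15 concentrations, three independent runs, were pin-transferred onto dye-loaded human CHRM1-CHO cells. Fluorescence was then recorded kinetically every second over minutes.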

[13] = cAMP Responsive Elements (CRE) small molecule agonists, cell-based qHTS assay (AID 1963590)
How it was run: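 Agonist mode: compound added to CRE-bla HEK 293T cells (2,000/well, 18 h after plating) for 3 h at 37 C/5% CO2. Reporter activity detected via FRET beta-lactamase substrate, 2 h room-temperature loading.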

[14] = cAMP Responsive Elements (CRE) small molecule antagonists, cell-based qHTS assay (AID 1963591; active = well fitted inhibition curve with a large enough effect in the signal ratio in the repeat runs, not every such curve was filed as active; the % refers to the signal ratio)
How it was run: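 Antagonist mode: compounds are added alongside the adenylyl cyclase activator NKH477 (0.25 uM final) to CRE-bla HEK293T cells for 3 h. LiveBLAzer FRET substrate, 2 h at room temperature, reports bla expression.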

[15] = molecular target: Beta-2 adrenergic receptor (Homo sapiens) (UniProt P07550); assay: Adrenergic beta2 receptor (ADRB2) small molecule antagonists, cell-based qHTS assay (AID 1963592); note: series mostly up to about 92 µM; nearly all actives have a fitted effect of over 50% in size
Chain of Beta-2 adrenergic receptor (Homo sapiens) (P07550 whole entry, looked up): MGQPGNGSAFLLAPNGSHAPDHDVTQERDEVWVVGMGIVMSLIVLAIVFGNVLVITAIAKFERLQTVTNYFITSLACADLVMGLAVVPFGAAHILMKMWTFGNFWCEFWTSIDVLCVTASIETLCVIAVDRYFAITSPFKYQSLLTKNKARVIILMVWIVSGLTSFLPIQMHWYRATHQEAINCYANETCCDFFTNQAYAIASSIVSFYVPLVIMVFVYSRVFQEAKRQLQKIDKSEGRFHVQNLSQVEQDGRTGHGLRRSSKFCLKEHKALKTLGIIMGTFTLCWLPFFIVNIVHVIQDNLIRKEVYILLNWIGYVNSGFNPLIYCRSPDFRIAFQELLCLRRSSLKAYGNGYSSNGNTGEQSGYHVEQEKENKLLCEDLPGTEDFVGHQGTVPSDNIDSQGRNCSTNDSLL
How it was run: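 Assay format: CHO-ADRB2 cells, 18-20hr seeding at 37C/5% CO2, then compound plus 1nM isoproterenol agonist mix for 0.5hr RT. Homogeneous time-resolved fluorescence cAMP detection after 1hr, expressed as 665/615 nm ratio.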

[16] = molecular target: D(2) dopamine receptor (Homo sapiens) (UniProt P14416); assay: Dopamine D2 receptor (DRD2) small molecule agonists, cell-based qHTS assay (AID 1963594); note: nearly all actives have a fitted effect of over 35% in size
Chain of D(2) dopamine receptor (Homo sapiens) (P14416 whole entry, looked up): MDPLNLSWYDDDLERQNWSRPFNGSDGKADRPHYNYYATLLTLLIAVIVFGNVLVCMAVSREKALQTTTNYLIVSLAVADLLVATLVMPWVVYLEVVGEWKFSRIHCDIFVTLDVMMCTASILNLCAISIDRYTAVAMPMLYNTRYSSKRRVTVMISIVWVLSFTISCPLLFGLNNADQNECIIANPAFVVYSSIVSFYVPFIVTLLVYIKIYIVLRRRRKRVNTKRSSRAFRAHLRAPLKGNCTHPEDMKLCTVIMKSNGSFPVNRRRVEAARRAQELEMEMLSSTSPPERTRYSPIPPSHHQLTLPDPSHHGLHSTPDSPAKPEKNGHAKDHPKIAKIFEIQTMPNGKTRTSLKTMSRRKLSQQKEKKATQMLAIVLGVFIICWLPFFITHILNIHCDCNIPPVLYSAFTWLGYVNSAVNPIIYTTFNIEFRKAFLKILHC
How it was run: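 HEK293 cells stably expressing human DRD2, pre-treated with PDE inhibitor Ro20-1724 (0.1 mM final) and compound 10 min at room temperature, then stimulated with NKH477 (200nM […]) for 30 min. cAMP read by HTRF (665/620 nm).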

[17] = molecular target: D(2) dopamine receptor (Homo sapiens) (UniProt P14416); assay: Dopamine D2 receptor (DRD2) small molecule antagonists, cell-based qHTS assay (AID 1963595; active = well fitted inhibition curve with a large enough effect in the signal ratio in the repeat runs, with a control signal flat; the % refers to the signal ratio)
How it was run: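 HEK293 cells stably expressing DRD2 were preincubated with 0.1 mM Ro20-1724, then with compound for 10 min at room temperature. Cells were stimulated with 200 nM NKH477 plus 12 nM quinpirole for 30 min, and cAMP was read by HTRF.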

[18] = p53 small molecule agonists, cell-based qHTS assay (AID 1963582; active = well fitted activation curve with a large enough effect in the signal ratio in the repeat runs, not every such curve was filed as active; the % refers to the signal ratio)
How it was run: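 Read-out is beta-lactamase FRET fluorescence after 2 h at room temperature with LiveBLAzer B/G substrate. p53 response element-bla cells were treated 16 h at 37 C with compounds in DMSO, added 5 h after seeding.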

[19] = molecular target: 5-hydroxytryptamine receptor 2A (Homo sapiens) (UniProt P28223); assay: 5-hydroxytryptamine receptor 2A (HTR2A) small molecule agonists, cell-based qHTS assay (AID 1963587); note: nearly all actives have a fitted effect of over 30% in size
How it was run: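 CHO cells stably expressing human HTR2A, plated 18 h, loaded with calcium dye 1 h at 37 C. Agonist mode: compounds added and intracellular calcium fluorescence recorded kinetically for 2 min at 1 sec intervals.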

[20] = p53 small molecule agonists, cell-based qHTS assay with rat liver microsomes: qHTS cell viability counter screen (AID 1963580); note: nearly all actives have a fitted effect of over 45% in size
How it was run: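 After the beta-lactamase ratio was read, CellTiter-Glo was added to the same wells and luminescence measured at 30 min; cells had been treated 16 h at 37 C with compounds, rat liver microsomes and NADPH (0.5 mg/mL final each).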

Measured: Potency

CC(Br)C(=O)O (stereo not drawn)
not listed: [18] | [19] | [20]
inactive: all other assays above

O=c1c2ccccc2c(=O)c2c1cc(Cl)c1[nH]c3c([nH]c12)c(Cl)cc1c(=O)c2ccccc2c(=O)c13
not listed: [20]
inactive: all other assays above

OCCCl
not listed: [16] | [20]
inactive: all other assays above

CCNc1nc(Cl)nc(NC(C)C)n1
not listed: [8]
inactive: all other assays above

C1CS1
not listed: [12] | [18] | [19] | [20]
inactive: all other assays above

CCC[N+](=O)[O-]
2.68 µM (active) and inactive: [1]
not listed: [10] | [19] | [20]
inactive: all other assays above

c1ccc(-c2cccc(-c3ccccc3)c2)cc1
active: [2] 21.9 µM and 27.3 µM
not listed: [15] | [20]
inactive: all other assays above

CCOP(=O)(OCC)OCC
not listed: [8]
inactive: all other assays above
